AMA1 RON2 block – qHTS for Inhibitors of AMA1-RON; Towards Development of Antimalarial Drug Lead: Primary Screen; Plasmodium falciparum AMA1 (3D7) - RON2 peptide interaction; AlphaScreen AMA1-biotinylated RON2 peptide binding; Potency, µM (titrated, usually from 58.2 µM), without a hit: top-dose activity change, negative = inhibition, hits mostly inhibitors; 360,000 compounds, 0.2% hits;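 further: potency means the concentration at half of the fitted maximal effect; 0% = vehicle wells and -100% = peptide control; nearly all actives have a fitted effect of over 45% in size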
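AMA1 (3D7) with his tag at 25 nM final met compounds first, then biotinylated RON2 peptide at 25 nM; detection used donor plus acceptor beads, 10 µg/mL apiece, read by AlphaScreen after 30 min at room temperature.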
Shiga toxin inh – A qHTS for Small Molecule Inhibitors of Shiga Toxin; 290,000 compounds, 9.2% hits; Vero cells, Shiga toxin protein synthesis inhibition reporter; inhibition, % at 38.7 µM; in the data active means inhibition mostly above about 28%, no sharp cut-off; inactive means mostly below about 43%; further: 0% is about no effect
Cycloheximide cs – Cycloheximide Counterscreen for Small Molecule Inhibitors of Shiga Toxin; cell reporter, cycloheximide protein synthesis inhibition counterscreen; max response, %; 300,000 compounds, 12% hits; AID 2314, 2010; in the data active means max response mostly above about 13%, no sharp cut-off; inactive means mostly below about 14%; further: read at 38.3 µM for the half of the compounds with a filed dose; 0% is about no effect
Pf growth 96h – Primary qHTS for delayed death inhibitors of the malarial parasite plastid, 96 hour incubation. P. falciparum luciferase reporter growth, 96 h. Potency, µM (top dose mostly 28.7 µM), for inactives: at the highest dose activity change, negative = inhibition, hits mostly inhibitors. 320,000 compounds, 6.9% hits. AID 504834, 2011; further: potency means the concentration at half of the fitted maximal effect; on the % scale 0 is the no-effect control and ±100 the full control effect
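Parasite growth measured via integrated firefly luciferase reporter in P. falciparum. Infected erythrocytes at 2% hematocrit, 0.05% parasitemia final were treated 96 hours at 37 C under 5% CO2, and luminescence was read.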
SARS PLpro yeast – qHTS of Yeast-based Assay for SARS-CoV PLP. Potency, µM (top dose mostly 32.9 µM), inactives show at the highest dose activity, positive = growth rescue, actives largely listed as activators. S. cerevisiae expressing SARS-CoV PLpro, growth rescue. AID 485353, 2010. 330,000 compounds, 0.19% hits; calls by dose curve; further: potency means the concentration at half of the fitted maximal effect; 0% is about no effect; nearly all actives have a fitted effect of over 55% in size
Pf growth 48h – Primary qHTS for delayed death inhibitors of the malarial parasite plastid, 48 hour incubation. 310,000 compounds, 5.9% hits. Potency, µM (top dose mostly 28.7 µM), inactives show top-dose activity change, negative = inhibition, actives largely listed as inhibitors. AID 504832, 2011. P. falciparum luciferase growth in erythrocytes, 48 h; further: potency means the concentration at half of the fitted maximal effect; on the % scale 0 is the no-effect control and ±100 the full control effect
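Cell-based growth assay: transgenic P. falciparum expressing firefly luciferase, cultured in red cells within RPMI 1640 containing 0.5% w/v Albumax, 24 mM bicarbonate and gentamycin. A drop in luciferase activity indicates inhibition.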
An asterisk follows results filed as active; ? = inconclusive; . = not tested or not shown; [ ] = remark or other dose. This is a sample that favours compounds with a hit; in the whole collection about 19% have one here. Unless noted, the call rests on the fitted dose curve; in most records, active means well fitted curve in the direction sought with a large enough effect; inconclusive means small, poorly fitted or top-dose-only effect, or another doubt; inactive means no such curve, though single readings can be large; an effect the other way counts as inactive or inconclusive.

SMILES	AMA1 RON2 block	Shiga toxin inh	Cycloheximide cs	Pf growth 96h	SARS PLpro yeast	Pf growth 48h
O=C(COC(=O)[C@@H]1CC(O)CN1S(=O)(=O)c1ccc2c(c1)OCCO2)Nc1cc(F)ccc1F (stereo partly drawn)	2.5%	.	.	.	-9.4%	.
CSc1ncccc1C(=O)OCC(=O)N1CCc2ccccc21	3.5%	.	.	.	-12.7%	.
O=C(Nc1ccc2[nH]ccc2c1)c1cccs1	-13.3%	55.3*	26.6*	423.8%	-1.1%	151.8%
Cc1[nH]n(-c2nc(-c3cccc([N+](=O)[O-])c3)cs2)c(=O)c1C	57.7%	53.6*	36.7*	21.5%	-16.3%	70.9%
Cc1cccc(NC(=O)COc2cccc3c2CCN(Cc2ccccc2)C3=O)c1C	1.8%[2.32 µM]	-10.9	-1.1	?	15.2%	?
CCCCCn1c(=O)c(C(=O)Nc2ccccc2S(N)(=O)=O)c(O)c2ccccc21	69.4%	84.3*	17.5*	8.0%	0.2%	32.7%
Cc1cc(C)n(CCc2nc(-c3ccc(C(C)(C)C)cc3)cs2)n1	24.7%	7.0	0.0	?	11.7%	-13.2%
CCCn1cnc2cc(NCc3ccccn3)ccc21	37.9%	85.3*	36.7*	-11.1%	-10.6%	.
COc1cccc(NS(=O)(=O)NC(=O)c2c(C)[nH]c3ccccc23)c1	-8.5%	30.5*	30.9*	?	1.4%	31.4%
CCC(=O)c1ccc(OCC(O)CNC2CCCC2)cc1 (stereo not drawn)	1.1%	.	1.3	?	6.6%	-18.9%
CCCC1=Nc2cc(C(=O)N3CCCC3)ccc2Sc2ccc(C)cc21	-17.2%	-9.6	-3.2	5.6%	19.3%	11.7µM*
COCCN1CCN(C(=O)c2cc(COc3ccc(F)cc3F)on2)CC1	-12.9%	9.8	1.5	?	-2.1%	15.1%
COc1cccc(C(=O)NCC(=O)N/N=C/c2ccc3c(c2)OCO3)c1	-3.0%	82.8*	43.6*	?	-1.2%	41.6%
COc1ccc(-c2ccc(C(=O)Nc3cccc(NS(C)(=O)=O)c3)c3occc23)c(C)c1	-22.2%	.	.	.	.	.
O=C(Nc1ccccc1)C(O)C(O)C(=O)Nc1ccccc1 (stereo not drawn)	5.3%	-13.1	-2.1	35.4%	1.5%	15.8%
NC(=O)[C@H]1CC2(CC(c3cccc(NC(=O)[C@H]4CCC(=O)N4)c3)=NO2)CN1C(=O)CC(c1ccccc1)c1ccccc1 (stereo partly drawn)	-2.5%	-3.9	-4.3	?	0.2%	-39.2%
CC(=O)Nc1ccc(S(=O)(=O)N2CCN(C(=O)c3cccnc3)CC2)cc1	10.1%	-2.2	1.4	43.3%	10.1%	17.3%
COc1ccccc1Nc1nc(-c2ccccc2O)nc2ccccc12	-0.1%	-4.8	-3.5	?	3.3%	?
CN(C)/C=N/C(=S)Nc1ccc(Cl)c(Cl)c1	40.5%	111.5*	40.4*	-11.4%	-3.3%	-1.7%
O=C(CSc1ccccn1)Nc1ccc(NC(=O)CSc2ccccn2)cc1	-0.8%	-6.0	0.5	-3.4%	-0.6%	-11.1%
Cc1ccc(NC(=O)COC(=O)Cn2nc(C)c([N+](=O)[O-])c2C)c([N+](=O)[O-])c1	14.9%	45.4	28.0*	50.0%	15.8%	14.3%
NC(=O)[C@H](Cc1cc2ccccc2s1)NC(=O)[C@@H]1CC2(CC(c3cccc(NC(=O)[C@@H]4CCC(=O)N4)c3)=NO2)CN1C(=O)c1ccccc1 (stereo partly drawn)	15.8%	-18.6	-3.0	10.4µM*	4.5%	13.1µM*
C=CCOc1ccc(CNC(C)(C)CO)cc1OCC	1.2%	-15.2	3.3	25.6%	6.0%	12.4%
O=C(Nc1nccs1)c1ccc2c(c1)C(=O)N(Cc1cccnc1)C2=O	3.5%	18.3	-2.8	?	0.1%	3.6%
O=C(COC(=O)CCC(NC(=O)OCc1ccccc1)C(=O)OCC(=O)Nc1ccccc1)Nc1ccccc1 (stereo not drawn)	6.6%	-11.8	-3.2	-17.0%	5.2%	3.3%

Source: PubChem BioAssay (National Center for Advancing Translational Sciences (NCATS))
